Results published in PubChem BioAssay AID504432 (National Center for Advancing Translational Sciences (NCATS), 2011).
Several values for one entry are separate records, joined by “and”; a condition that tells them apart may be missing. Identical values can stand only once. Inconclusive results are not listed. Activity calls are given as the source filed them. The call rests on the fitted dose curve; in most records, active means well fitted inhibition curve with a large enough effect; inconclusive means small, poorly fitted or top-dose-only effect, or another doubt; inactive means flat fitted curve, though single readings scatter.

Assay: Confirmation Concentration-Response Assay for lipid storage modulators: for probe SAR round 2
Conditions: Drosophila S3 cells, BODIPY lipid droplet fluorescence, 18-24 h; series mostly up to 46.1 µM; activity change, negative = inhibition: at the top concentration
Text: NIH Molecular Libraries Probe Production Centers Network [MLPCN] NIH Chemical Genomics Center [NCGC] MLPCN Grant: 1 R03 MH085686-01 Assay Submitter (PI): Beller, Mathias; Max-Planck-Institut fur Biophysikalische Chemie NCGC Assay Overview: Storing lipids as a reservoir for energy or the anabolism of elementary metabolites is a common feature of probably all cells and is conserved from bacteria to humans. The universal cellular lipid storage organelle is the so-called lipid storage droplet (LD). Although ubiquitous, LDs share a simple structure composed of a hydrophobic core that harbors the storage lipids, which is shielded by a droplet-specific phospholipid monolayer to which proteins are attached. The current model of LD biogenesis involves an incorporation of the lipid core into the membrane leaflets of the endoplasmic reticulum (ER) followed by a subsequent budding-like maturation of a LD, which ultimately pinches off. Once released, LD volume can increase by localized lipogenesis or fusion of existing droplets. Storage lipids are re-mobilized enzymatically by lipase activity. Lipase regulation in the adipocyte is heavily studied and involves multiple components including catecholamine signaling, the LD-associated proteins Perilipin and comparative gene identification-58 (CGI-58) and at least two lipases named hormone sensitive lipase (HSL) and adipocyte triglyceride lipase (ATGL). LD regulation outside of the adipocyte is poorly understood and only few components are known. However, there is an urgent need to learn more about ectopic fat depots as mislocalized storage of lipids, for example in the liver or muscle, is an eminent health problem associated with insulin resistance or the metabolic syndrome. We developed a laser-scanning cytometer assay to enable 1,536-well screening and combined the results of the small molecules screen with an RNAi database based on lipid storage.
We dispensed 4 uL of cells at 1.25 x 10^6 cells/mL into LoBase Aurora COC 1,536-well plates (black walled, clear bottom) with a bottle-valve solenoid-based dispenser (Aurora) to obtain 5,000 cells/well. Triacsin C (Sigma-Aldrich T-4540), an inhibitor of long-chain fatty acyl CoA synthetase that blocks synthesis of triglycerides, was used as a positive control for lipid under-storage. A total of 23 nL of compound solution of different concentrations were transferred to the assay plates using a Kalypsys pin tool equipped with a 1,536-pin array containing 10-nL slotted pins (FP1S10, 0.457-mm diameter, 50.8 mm long; V&P Scientific). One microliter of oleic acid (400 uM) was added, and the plate was lidded with stainless steel rubber gasket lined lids containing pinholes. After 18-24 h incubation at 24 degree Celsius and 95% humidity, 4 uL of the dyes BODIPY 493/503 (Molecular Probes) and the Cell Tracker Red CMTPX dye (Molecular Probes) were added to the wells to stain lipid droplets and enumerate cell number, respectively. Fluorescence was detected by excitation of the fluorophores with a 488-nm laser on an Acumen Explorer (TTP Lab Tech). The total intensity in channel 1 (500-530 nm) reflected lipid droplet accumulation. Cells were detected using channel 3 (575- 640 nm) with 5-um width and 100-um depth filters. The ratio of the total intensity in PMT channel 1 over total intensity of channel 3 was also calculated. Percent activity was computed relative to an internal control (100% inhibited lipid droplet deposition due to the presence of 20 uM Triacsin C), which was added to 32 wells/plate.

Potency, active:
O=C(NC1CCCc2c1cnn2CCO)c1ccccn1 (stereo unspecified) 1.58 µM
CCOC(=O)C1CCN(C(=O)C(C)(C)NC(=O)Nc2ccc3ccccc3c2)CC1 4.99 µM
O=C(NC1CCCc2c1cnn2-c1ccc(F)cc1F)c1ccccn1 (stereo unspecified) 315 nM and 6.3 nM
CCOC(=O)C1CCN(C(=O)C(C)(C)NC(=O)Nc2ccccc2Cl)CC1 0.705 µM
CCN(CC)C(=O)C1CCN(C(=O)C(C)(C)NC(=O)Nc2ccccc2Cl)CC1 15.8 µM
CCOC(=O)C1CCN(C(=O)C(C)(C)NC(=O)Nc2cccc(OC)c2)CC1 4.45 µM
CCNC(=O)C1CCN(C(=O)C(C)(C)NC(=O)Nc2ccccc2Cl)CC1 14.1 µM
O=C(NC1CCCc2c1cnn2-c1ccc(F)cc1F)c1cccs1 (stereo unspecified) 0.0063 µM
CCOC(=O)C1CCN(C(=O)C(C)(C)NC(=O)Nc2ccc(Oc3ccccc3)cc2)CC1 0.353 µM
CCOc1ccc(CCNC(=O)c2cc3sccc3n2Cc2cccc(C)c2)cc1OCC 0.0022 µM
CCOC(=O)C1CCN(C(=O)C(C)(C)NC(=O)Nc2ccc(Cl)cc2Cl)CC1 0.445 µM
O=C(NC1CCCc2c1cnn2-c1cccc(O)c1)c1ccccn1 (stereo unspecified) 0.005 µM
CCOC(=O)C1CCN(C(=O)C(C)(C)NC(=O)Nc2ccc(-c3ccccc3)cc2)CC1 1.41 µM
CCOC(=O)C1CCN(C(=O)C(C)(C)NC(=O)Nc2ccc(F)c(F)c2)CC1 1.99 µM
O=C(N[C@H]1CCCc2c1cnn2-c1ccc(F)cc1F)c1ccccn1 22.3 µM
CCOC(=O)C1CCN(C(=O)C(C)(C)NC(=O)Nc2ccc3c(c2)CCC3)CC1 12.5 µM
CC(C)(C)OC(=O)NCCOCCOCCOc1ccc(-n2ncc3c2CCCC3NC(=O)c2ccccn2)cc1 (stereo unspecified) 0.0018 µM
CCOC(=O)C1CCN(C(=O)C(C)(C)NC(=O)Nc2ccc(N(C)C)cc2)CC1 5.6 µM
CCOC(=O)C1CCN(C(=O)C(C)(C)NC(=O)Nc2cccc(C(=O)OC)c2)CC1 7.05 µM
COc1ccc(-n2ncc3c2CCCC3NC(=O)c2ccccn2)cc1 (stereo unspecified) 0.0016 µM
CC(C)(C)OC(=O)NCCOCCOCCOCCn1ncc2c1CCCC2NC(=O)c1ccccn1 (stereo unspecified) 0.158 µM
CCOC(=O)C1CCN(C(=O)C(C)(C)NC(=O)Nc2ccc(C(F)(F)F)cc2Cl)CC1 0.141 µM
CCOC(=O)C1CCN(C(=O)C(C)(C)NC(=O)Nc2ccc3sccc3c2)CC1 12.5 µM
CCOC(=O)C1CCN(C(=O)C(C)(C)NC(=O)Nc2cccc(-c3csc(C)n3)c2)CC1 25 µM
CCOC(=O)C1CCN(C(=O)C(C)(C)NC(=O)Nc2ccc(OC)c(Cl)c2)CC1 7.91 µM
CC(C)(C)OC(=O)NCCOCCOCCOc1cccc(-n2ncc3c2CCCC3NC(=O)c2ccccn2)c1 (stereo unspecified) 0.0056 µM
COc1cccc(-n2ncc3c2CCCC3NC(=O)c2ccccn2)c1 (stereo unspecified) 0.0025 µM
O=C(NC1CCCc2c1cnn2-c1ccc(F)cc1F)c1ccccc1 (stereo unspecified) 0.025 µM
O=C(NC1CCCc2c1cnn2-c1ccc(O)cc1)c1ccccn1 (stereo unspecified) 0.0007 µM

Activity change, negative = inhibition, inactive:
CCOC(=O)C1CCN(C(=O)C(C)(C)NC(=O)Nc2ccc(CN3CCOCC3)cc2)CC1 -7.43%
CC(C)(NC(=O)Nc1ccccc1Cl)C(=O)N1CCC(C(=O)O)CC1 -33.1%
